The source of these data is paper PMC5700166.

The target in assay [1] is T1, GST-Nv-NF-kB (Ser allele) (Nematostella vectensis, UniProt A7UNT2 2-411).
T1 sequence: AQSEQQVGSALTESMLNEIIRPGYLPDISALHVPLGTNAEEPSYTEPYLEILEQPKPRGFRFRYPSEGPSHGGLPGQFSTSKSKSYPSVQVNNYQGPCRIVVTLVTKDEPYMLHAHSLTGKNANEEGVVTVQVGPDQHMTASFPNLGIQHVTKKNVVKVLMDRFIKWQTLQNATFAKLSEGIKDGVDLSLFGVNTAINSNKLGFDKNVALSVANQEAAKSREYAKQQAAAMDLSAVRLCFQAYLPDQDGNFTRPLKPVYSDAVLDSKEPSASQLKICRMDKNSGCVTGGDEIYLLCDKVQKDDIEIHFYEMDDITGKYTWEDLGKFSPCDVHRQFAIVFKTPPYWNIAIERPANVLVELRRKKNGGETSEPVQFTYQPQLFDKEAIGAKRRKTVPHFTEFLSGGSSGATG
The assay can be described thus: protein-binding microarray (PBM); PBM: ~300 nM protein, 6 mM HEPES pH 7.8, 80 mM KCl, 0.5 mM EDTA, 0.5 mM EGTA, 6% glycerol, 35 ng/ul poly-dIdC, 1% milk, 1 h, room temperature; Ap Aiptasia and Nv Nematostella (sea anemones) / Co Capsaspora / Aq Amphimedon (sponge) / Dm Drosophila / Hu human; RHD is the Rel homology domain; high values mean tight binding. The conditions noted are these: dsDNA, one strand shown.

The next assay addresses GST-Hu-p50 (Homo sapiens, UniProt P19838 7-356). The assay is described as above. To be noted: dsDNA, one strand shown.

GST-Hu-p50, sequence (P19838 7-356): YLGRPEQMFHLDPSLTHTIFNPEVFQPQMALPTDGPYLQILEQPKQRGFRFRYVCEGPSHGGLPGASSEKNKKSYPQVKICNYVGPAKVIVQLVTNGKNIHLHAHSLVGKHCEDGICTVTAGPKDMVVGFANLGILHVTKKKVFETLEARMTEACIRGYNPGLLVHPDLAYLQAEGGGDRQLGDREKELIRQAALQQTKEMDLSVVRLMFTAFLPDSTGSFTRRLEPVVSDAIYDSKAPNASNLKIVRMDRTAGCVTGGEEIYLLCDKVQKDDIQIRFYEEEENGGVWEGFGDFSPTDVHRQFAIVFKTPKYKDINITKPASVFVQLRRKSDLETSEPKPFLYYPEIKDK

Turning to “CCGATTAACATCAGGCTTCCCCCTGATGTTAATCGGGTCTTGATTCGCTTGACGCTGCTG”, the binding signal turned out to be 6.08 z-score in assay [1] and 5.25 z-score with GST-Hu-p50.

Turning to “CCGATTAACATCAAGGATTTCCCTGATGTTAATCGGGTCTTGATTCGCTTGACGCTGCTG”, the binding signal is 6.13 z-score in assay [1] and 4.33 z-score with GST-Hu-p50.

For “CCGATTAACATCAAGAGTTTCCCTGATGTTAATCGGGTCTTGATTCGCTTGACGCTGCTG”, the binding signal came to 4.9 z-score in assay [1] and 3.64 z-score with GST-Hu-p50.

For the sequence “CCGATTAACATCAGGTACTTCCATGATGTTAATCGGGTCTTGATTCGCTTGACGCTGCTG”, the results for the binding signal (in assay [1]; in the assay with GST-Hu-p50) were 5.91 z-score and 2.98 z-score, respectively.

As to “CCGATTAACATCAGGGAGCTACCTGATGTTAATCGGGTCTTGATTCGCTTGACGCTGCTG”, the binding signal is 1.68 z-score in assay [1] and 1.35 z-score with GST-Hu-p50.

For “CCGATTAACATCAGGGAAGCACCTGATGTTAATCGGGTCTTGATTCGCTTGACGCTGCTG”, the results for the binding signal (in assay [1]; in the assay with GST-Hu-p50) were 3.97 z-score and 5.24 z-score, respectively.

In the case of “CCGATTAACATCACAGGGAATTCTGATGTTAATCGGGTCTTGATTCGCTTGACGCTGCTG”, the values for the binding signal (in assay [1]; in the assay with GST-Hu-p50) were 4.96 z-score and 4.29 z-score, respectively.

Consider “CCGATTAACATCACCCACGAGGGTGATGTTAATCGGGTCTTGATTCGCTTGACGCTGCTG”, for which the binding signal in assay [1] came to 1.02 z-score; with GST-Hu-p50 it was 2.01 z-score.

As to “CCGATTAACATCACATGTTCCCCTGATGTTAATCGGGTCTTGATTCGCTTGACGCTGCTG”, the binding signal in assay [1] worked out at 6.15 z-score; in the assay with GST-Hu-p50 it was 3.07 z-score.

Take “CCGATTAACATCACGCAATTCCCTGATGTTAATCGGGTCTTGATTCGCTTGACGCTGCTG”: the binding signal in assay [1] was found to be 4.54 z-score; with GST-Hu-p50, 2.87 z-score.

For the sequence “CCGATTAACATCAGAAGTTTCCCTGATGTTAATCGGGTCTTGATTCGCTTGACGCTGCTG”, the binding signal worked out at 5.14 z-score in assay [1] and 4.43 z-score with GST-Hu-p50.

“CCGATTAACATCAAGGGGGTGACTGATGTTAATCGGGTCTTGATTCGCTTGACGCTGCTG”: the binding signal in assay [1] came out at 3.83 z-score; with GST-Hu-p50, 3.9 z-score.

Regarding “CCGATTAACATCAGGCCATCCCCTGATGTTAATCGGGTCTTGATTCGCTTGACGCTGCTG”, the binding signal was 3.8 z-score in assay [1] and 3.33 z-score with GST-Hu-p50.

In the case of “CCGATTAACATCAGGGTGTTTTATGATGTTAATCGGGTCTTGATTCGCTTGACGCTGCTG”, the figures for the binding signal (in assay [1]; in the assay with GST-Hu-p50) were 2.32 z-score and 4.01 z-score, respectively.

Take “CCGATTAACATCATGGTGGTACCTGATGTTAATCGGGTCTTGATTCGCTTGACGCTGCTG”: the binding signal in assay [1] was determined as 1.05 z-score; in the assay with GST-Hu-p50, 1.07 z-score.

Take “CCGATTAACATCAGGGTTTTTTATGATGTTAATCGGGTCTTGATTCGCTTGACGCTGCTG”: the values for the binding signal (in assay [1]; with GST-Hu-p50) were 4.61 z-score and 4.89 z-score, respectively.

“CCGATTAACATCAAAAAGGGAAATGATGTTAATCGGGTCTTGATTCGCTTGACGCTGCTG”: the binding signal in assay [1] was determined as 6.22 z-score; in the assay with GST-Hu-p50, 3.72 z-score.

In the case of “CCGATTAACATCAGGAGACTCCCTGATGTTAATCGGGTCTTGATTCGCTTGACGCTGCTG”, the binding signal in assay [1] stood at 1.61 z-score; in the assay with GST-Hu-p50, 1.93 z-score.

Turning to “CCGATTAACATCAAAGAAATCCCTGATGTTAATCGGGTCTTGATTCGCTTGACGCTGCTG”, the results for the binding signal (in assay [1]; with GST-Hu-p50) were 4.02 z-score and 3.77 z-score, respectively.

Consider “CCGATTAACATCAATACACCCCCTGATGTTAATCGGGTCTTGATTCGCTTGACGCTGCTG”, for which the binding signal (in assay [1]; with GST-Hu-p50) was 4.34 z-score throughout.

Turning to “CCGATTAACATCAGGAATTCACCTGATGTTAATCGGGTCTTGATTCGCTTGACGCTGCTG”, the binding signal in assay [1] is 2.04 z-score; with GST-Hu-p50, 3.81 z-score.

Regarding “CCGATTAACATCAGGAACTACCCTGATGTTAATCGGGTCTTGATTCGCTTGACGCTGCTG”, the values for the binding signal (in assay [1]; in the assay with GST-Hu-p50) were 2.02 z-score and 2.58 z-score, respectively.

As for “CCGATTAACATCAAATCATCCCCTGATGTTAATCGGGTCTTGATTCGCTTGACGCTGCTG”, the binding signal in assay [1] worked out at 6.16 z-score; with GST-Hu-p50, 4.63 z-score.

With “CCGATTAACATCACGGATTTCCCTGATGTTAATCGGGTCTTGATTCGCTTGACGCTGCTG”, the results for the binding signal (in assay [1]; in the assay with GST-Hu-p50) were 5.46 z-score and 3.76 z-score, respectively.

Consider “CCGATTAACATCAAACACTCCCCTGATGTTAATCGGGTCTTGATTCGCTTGACGCTGCTG”, for which the binding signal in assay [1] came out at 4.23 z-score; in the assay with GST-Hu-p50 it was 3.6 z-score.

For “CCGATTAACATCAGGGAGATTTGTGATGTTAATCGGGTCTTGATTCGCTTGACGCTGCTG”, the binding signal in assay [1] is 3.43 z-score; with GST-Hu-p50, 3.58 z-score.

As for “CCGATTAACATCAGGAAAAGCCCTGATGTTAATCGGGTCTTGATTCGCTTGACGCTGCTG”, the binding signal in assay [1] came to 1.03 z-score; in the assay with GST-Hu-p50 it was 2.56 z-score.

Regarding “CCGATTAACATCAATTACCCCCCTGATGTTAATCGGGTCTTGATTCGCTTGACGCTGCTG”, the binding signal amounted to 5.22 z-score in assay [1] and 4.35 z-score with GST-Hu-p50.

“CCGATTAACATCAGGGGGTTAACTGATGTTAATCGGGTCTTGATTCGCTTGACGCTGCTG”: the binding signal in assay [1] came to 4.34 z-score; with GST-Hu-p50 it was 4.57 z-score.

Turning to “CCGATTAACATCAGGGATTTCTATGATGTTAATCGGGTCTTGATTCGCTTGACGCTGCTG”, the binding signal in assay [1] was determined as 3.11 z-score; with GST-Hu-p50 it was 3.37 z-score.

With “CCGATTAACATCAACGGGAATTCTGATGTTAATCGGGTCTTGATTCGCTTGACGCTGCTG”, the values for the binding signal (in assay [1]; with GST-Hu-p50) were 5.37 z-score and 3.82 z-score, respectively.

On to “CCGATTAACATCAGAAATGGGAATGATGTTAATCGGGTCTTGATTCGCTTGACGCTGCTG”, for which the binding signal in assay [1] is 1.7 z-score; in the assay with GST-Hu-p50 it was 1.72 z-score.

Turning to “CCGATTAACATCAGGAAGTCCCATGATGTTAATCGGGTCTTGATTCGCTTGACGCTGCTG”, the figures for the binding signal (in assay [1]; with GST-Hu-p50) were 4.19 z-score and 4.09 z-score, respectively.

Consider “CCGATTAACATCAAATAGGGAATTGATGTTAATCGGGTCTTGATTCGCTTGACGCTGCTG”, for which the binding signal in assay [1] was determined as 4.24 z-score; with GST-Hu-p50, 3.55 z-score.

Turning to “CCGATTAACATCAGGGGGGGTGATGATGTTAATCGGGTCTTGATTCGCTTGACGCTGCTG”, the binding signal turned out to be 3.98 z-score in assay [1] and 4.13 z-score with GST-Hu-p50.

With “CCGATTAACATCACTTGGGAAACTGATGTTAATCGGGTCTTGATTCGCTTGACGCTGCTG”, the binding signal turned out to be 2.07 z-score in assay [1] and 1.38 z-score with GST-Hu-p50.

As to “CCGATTAACATCAGATTTCTCCCTGATGTTAATCGGGTCTTGATTCGCTTGACGCTGCTG”, the results for the binding signal (in assay [1]; in the assay with GST-Hu-p50) were 3.47 z-score and 1.72 z-score, respectively.

With “CCGATTAACATCAGGAATTACCATGATGTTAATCGGGTCTTGATTCGCTTGACGCTGCTG”, the binding signal in assay [1] worked out at 2.03 z-score; with GST-Hu-p50 it was 2.05 z-score.

“CCGATTAACATCAGGGGAAGGACTGATGTTAATCGGGTCTTGATTCGCTTGACGCTGCTG”: the binding signal in assay [1] is 5.04 z-score; in the assay with GST-Hu-p50 it was 3.89 z-score.

With “CCGATTAACATCAGGAAAAACCCTGATGTTAATCGGGTCTTGATTCGCTTGACGCTGCTG”, the binding signal in assay [1] is 3.96 z-score; in the assay with GST-Hu-p50, 4.56 z-score.

Take “CCGATTAACATCAGGGACTCCCATGATGTTAATCGGGTCTTGATTCGCTTGACGCTGCTG”: the figures for the binding signal (in assay [1]; with GST-Hu-p50) were 3.88 z-score and 3.34 z-score, respectively.

Consider “CCGATTAACATCAATGGGAATTCTGATGTTAATCGGGTCTTGATTCGCTTGACGCTGCTG”, for which the binding signal turned out to be 4.57 z-score in assay [1] and 3.4 z-score in the assay with GST-Hu-p50.

Turning to “CCGATTAACATCAGGTCGGGAAATGATGTTAATCGGGTCTTGATTCGCTTGACGCTGCTG”, the figures for the binding signal (in assay [1]; with GST-Hu-p50) were 2.31 z-score and 1.27 z-score, respectively.

As for “CCGATTAACATCAGGAACCCCCATGATGTTAATCGGGTCTTGATTCGCTTGACGCTGCTG”, the binding signal in assay [1] was 4.62 z-score; in the assay with GST-Hu-p50, 5.23 z-score.

Regarding “CCGATTAACATCAGAATTCCCGCTGATGTTAATCGGGTCTTGATTCGCTTGACGCTGCTG”, the figures for the binding signal (in assay [1]; with GST-Hu-p50) were 3.89 z-score and 3.53 z-score, respectively.

“CCGATTAACATCAATTTACCCACTGATGTTAATCGGGTCTTGATTCGCTTGACGCTGCTG”: the binding signal in assay [1] stood at 2.27 z-score; in the assay with GST-Hu-p50, 2.06 z-score.

As for “CCGATTAACATCAAAAAACCGTTTGATGTTAATCGGGTCTTGATTCGCTTGACGCTGCTG”, the binding signal was determined as 2.22 z-score in assay [1] and 1.52 z-score with GST-Hu-p50.
